Sampled rows, rich in hits. Any-hit rate of the full collection: about 12%.
SARS PLpro yeast = SARS-CoV PLP inhibition in yeast. S. cerevisiae expressing SARS-CoV PLpro, growth rescue. hit rate 0.19% among 330,000. Potency, µM (top dose mostly 32.9 µM), for inactives: top-dose activity, positive = growth rescue, usual class: activators; note: potency is the fitted concentration of half-maximal effect; 0% is about no effect; nearly all actives have a fitted effect of over 55% in size
Cycloheximide cs = counter-screen for Shiga toxin inhibitors: cycloheximide protein synthesis inhibition. cell reporter, cycloheximide protein synthesis inhibition counterscreen. max response, %. hit rate 12% among 300,000; in the data active = max response mostly above about 13%, no sharp cut-off; inactive = mostly below about 14%; note: read at 38.3 µM for the half of the compounds with a filed dose; 0% is about no effect
Shiga toxin inh = inhibitors of Shiga toxin in Vero cells. inhibition, % at 38.7 µM. Vero cells, Shiga toxin protein synthesis inhibition reporter. AID 2315. hit rate 9.2% among 290,000; in the data active = inhibition mostly above about 28%, no sharp cut-off; inactive = mostly below about 43%; note: 0% is about no effect
NS1 inh = blocks influenza NS1 protein function; Potency, µM (series often up to 46.1 µM), without a hit: top-dose activity, positive = more growth; hit rate 0.4% among 270,000; AID 2326; note: potency is the fitted concentration of half-maximal effect; actives are rising curves; nearly all actives have a fitted effect of over 50% in size
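Growth recovery, yeast-based: influenza A NS1 expressed in S. cerevisiae causes slow growth, and suppressors are detected by OD600. The parent strain without NS1 is used as positive control.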
Numbers without * were called inactive; ? = inconclusive; · = not tested or not shown; + = active, no number. Unless noted, calls come from the whole dose curve.

SMILES | SARS PLpro yeast | Cycloheximide cs | Shiga toxin inh | NS1 inh
COc1ccc(-c2cc(C(=O)N3CCCCCC3)no2)cc1 | -4.1% | 19.7* | 69.8* | -14.9%
CCOc1ccccc1N(CC(=O)Nc1cccc2ccccc12)S(C)(=O)=O | -3.5% | 1.2 | -5.0 | 20.0%
Cc1ccc(-n2ncc3c(=O)n(CC(=O)N(C)C)cnc32)cc1 | -3.9% | -3.1 | 8.4 | -9.6%
O=C(Cn1cnc2sc(-c3ccccc3)cc2c1=O)N1CCOCC1 | 1.6% | -2.8 | -11.5 | 8.5%
Cc1cc(C)c(C)c(S(=O)(=O)NC2CCCCC2)c1C | -4.4% | 7.1 | -6.4 | -49.9%
NS(=O)(=O)c1ccc(CNc2ccc3ccccc3n2)cc1 | 13.7% | 12.1 | 88.2* | -1.7%
CC(C)c1onc(C(=O)Nc2cccc(Cl)c2)c1[N+](=O)[O-] | -1.5% | 25.3* | 34.9 | ·
Cc1cccc(NC(=O)c2cc(Cl)sc2Cl)c1C | 13.6% | -2.0 | -13.3 | 2.0%
CCC1CCC(NC(=O)Nc2cccc(OC)c2)CC1 (stereo not given) | -3.0% | 51.8* | 64.4* | -5.1%
Cc1noc(C)c1COc1cccc(C(=O)OC(C)C(=O)Nc2ccc3c(c2)OCO3)c1 (stereo not given) | 1.3% | -2.1 | -7.2 | -2.6%
COc1ccccc1-c1cc(C(=O)NC2CCCC2)no1 | -0.9% | 15.6* | 71.0* | -36.0%
O=C(CCCOc1ccc(Cl)cc1Cl)Nc1ccccn1 | 0.1% | 15.5 | 54.8* | -1.9%
O=C(Nc1ccccc1F)C1COc2ccccc2O1 (stereo not given) | 4.5% | 32.9* | 43.2* | -13.0%
CC1Oc2ccccc2N(CC(=O)NCc2ccccc2)C1=O (stereo not given) | -1.3% | 31.3* | 105.3* | 0.6%
O=C(O)Cn1c(SCc2ccccc2)nc2ccccc21 | 4.5% | -0.9 | -11.6 | -6.9%
Oc1ccc(Nc2ncnc3ccccc23)cc1 | -0.2% | 9.8 | 18.5 | 4.5%
COCCN(C(=O)COC(=O)/C=C/c1ccc2ccccc2n1)c1c(N)n(Cc2ccccc2)c(=O)[nH]c1=O | 1.7% | 11.0* | 36.4 | -2.1%
CC(C)(C)NC(=O)NC(=O)CSc1n[nH]c(-c2ccccc2Br)n1 | -1.1% | -1.4 | 17.1 | ·
O=C(CCc1ccccc1)NNC(=O)COc1ccc(Br)cc1 | -0.5% | -4.5 | 31.5 | -0.2%
COC(=O)c1ccc(C)c(NC(=O)C2COc3ccccc3O2)c1 (stereo not given) | -0.3% | -2.8 | -1.5 | -4.8%
O=C(NCc1ccccc1)C(c1ccc(Cl)cc1)N(C(=O)c1csnn1)C1CC1 (stereo not given) | 2.8% | -5.2 | -6.3 | 8.0%
CCOC(=O)Cc1cc(=O)[nH]c(Nc2nc3ccccc3o2)n1 | -0.2% | 18.3 | 77.1* | 16.4%
Cc1ccc(-c2nc(NC(=O)c3nn(C)cc3[N+](=O)[O-])sc2C)cc1 | -11.4% | -4.6 | -15.3 | 0.2%
Cc1nccn1CCCNCc1c(C(=O)N2CCCCCCC2)nc2ccc(Cl)cn12 | 0.1% | -2.5 | -0.4 | -2.2%
O=C(Cc1csc(NC(=O)c2ccccc2)n1)NO | 0.0% | 7.9 | -0.9 | ·
SMILES | SARS PLpro yeast | Cycloheximide cs | Shiga toxin inh | NS1 inh
Cc1ccc(S(=O)(=O)Nn2c(C)nnc2-n2nc(C)cc2C)cc1 | 8.1% | -2.7 | 26.4 | 4.0%
Cc1cccc(C(=O)Nc2ccc(O)cc2C(=O)O)c1 | 0.6% | 2.6 | -6.6 | 6.2%
CCc1ccc(N(C(=O)CNC(=O)c2ccco2)C(C(=O)NC2CCCC2)c2ccncc2)cc1 (stereo not given) | -14.5% | -4.5 | -5.8 | -10.9%
Cc1oc(C(C)(C)C)cc1C(=O)Nc1ccc(C(=O)O)cc1 | -2.0% | 35.8* | 47.6 | -111.6%
COc1cc(NC(=O)CSc2ccc3c(c2)OCCO3)cc(OC)c1OC | -7.2% | 8.2 | -21.9 | 17.9%
CC1=CC(=C2C(=O)c3ccccc3C2=O)C=C(C)N1Cc1ccco1 | -13.2% | 37.0* | 65.7* | -43.5%
c1ccc(-c2ccc(-c3nc(-c4ccncc4)no3)cc2)cc1 | 10.2% | 34.8* | 82.0 | -0.2%
O=C(/C=C/C(=O)N1CCc2ccccc2C1)N1CCc2ccccc2C1 | -3.6% | -0.9 | 22.8 | -2.3%
COc1ccc(C(=O)NNC(=O)C2CC=CCC2)cc1 (stereo not given) | -7.3% | 25.5* | 43.2* | 13.0%
COc1ccc(C2Nc3ccccc3C(=O)N2c2ccc(C)cc2)cc1Cn1cc([N+](=O)[O-])cn1 (stereo not given) | 3.8% | 38.3* | 50.2* | ?
O=C1c2cccc3c(N4CCCCC4)ccc(c23)C(=O)N1CCO | -11.1% | 42.3* | 75.6 | -65.9%
CC(C)CCNC(=O)c1ccc2c(c1)ncn2C1CCCC1 | 0.7% | 34.3* | 124.5* | ·
O=C(Nc1ccc(Cl)c(C(F)(F)F)c1)c1ccco1 | -23.2% | 12.8* | 25.3 | -121.3%
Cn1c(SCc2nnc(-c3ccc(F)cc3)o2)nnc1C1COc2ccccc2O1 (stereo not given) | 25.7% | 4.2 | 7.6 | -10.9%
O=C(Nc1ccc(Nc2ccccc2)cc1)c1ccc(F)cc1 | -1.8% | 36.0* | 33.1* | -37.0%
CC1(C)CC(=O)C=C(NNC(=O)c2ccccc2)C1 | -5.4% | 24.2* | + | 21.3%

High-throughput results from PubChem.
